# FECH block = inhibitors of human ferrochelatase; P22830; purified FECH, Ni-mesoporphyrin absorbance 550 nm; calls only at 10 µM (by protocol); 3.3% of 20,000 active;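 active = enzyme reaction rate more than 3 SD below the solvent-only control wells on the same plate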;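 note: lower slope than DMSO wells means FECH inhibition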
# Target sequence (P22830 whole entry, looked up): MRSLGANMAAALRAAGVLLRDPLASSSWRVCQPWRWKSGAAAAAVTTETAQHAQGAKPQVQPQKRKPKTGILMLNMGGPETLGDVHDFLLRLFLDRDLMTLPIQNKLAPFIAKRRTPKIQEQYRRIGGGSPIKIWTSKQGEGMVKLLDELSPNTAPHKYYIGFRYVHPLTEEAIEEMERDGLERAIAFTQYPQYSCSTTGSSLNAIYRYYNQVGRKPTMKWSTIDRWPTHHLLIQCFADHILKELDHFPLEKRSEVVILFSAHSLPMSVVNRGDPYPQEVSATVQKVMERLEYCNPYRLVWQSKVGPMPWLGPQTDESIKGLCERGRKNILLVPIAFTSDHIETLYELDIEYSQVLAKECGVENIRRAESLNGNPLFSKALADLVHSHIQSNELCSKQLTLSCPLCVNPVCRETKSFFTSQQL
# Calls only; - = inactive; + = active, no number. The full list was thinned out, with hits kept by preference.
SMILES,FECH block
O=C(NC1CC1)c1nc[nH]c1C(=O)NCC1CCCCC1,-
Cn1c(=O)c(C(=O)Nc2ccc(Cl)cc2)nc2ccccc21,-
COc1ccc(-c2ccc3nc(CO)[nH]c3c2)cc1Cl,-
O=C(c1c[nH]c2ccccc12)N1CC[C@@H](c2ccc3c(c2)OCO3)[C@H](O)C1,-
COc1ccc(S(=O)(=O)Nc2ccc(Sc3c(C)c(C)nc4ncnn34)cc2)cc1,-
Cc1cc2nc(C(=O)NCc3cn4ccccc4n3)cc(C)n2n1,-
CCc1c(C)nc2ncnn2c1Sc1ccccc1NC(=O)C1CC1,+
CCNc1ccnc(N2CCC(N(CC)CC)C2)n1 (centres undefined),-
Cc1ccc(Cl)cc1NCc1cc(=O)n2[nH]c(-c3ccccc3C)nc2n1,+
CC(=O)Oc1ccc(Nc2cc(C)nc3nc(-c4cccnc4)nn23)cc1,-
CCn1cc(S(=O)(=O)N2CCN(c3cc(-c4ccc(OC)cc4)ncn3)CC2)cn1,-
Cc1cccc(S(=O)(=O)N2CCN(c3nc(C)cc(N(C)C)n3)CC2)c1,-
Cc1ccc(Nc2nc(NCCCOC(C)C)nc3c2cnn3-c2ccccc2)cc1,-
Cc1[nH]cnc1C(=O)NCc1nc(-c2cccc(F)c2)c(-c2ccccn2)[nH]1,-
Cc1ccccc1-c1nc2nc(CNc3cccc(Cl)c3C)cc(=O)n2[nH]1,-
CCCCOc1ccc(CNC(=O)c2ccc(CN3C(=O)CCn4nccc43)cc2)cc1,-
O=C(CCc1ccccc1)Nc1nc2n(n1)C(c1c(F)cccc1Cl)C=C(c1ccccc1)N2 (centres undefined),+
O=C1CCC(=O)N1c1nc2n(n1)C(c1ccccc1Cl)C=C(c1ccccc1)N2 (centres undefined),-
CCOc1ccc(NC(=O)c2cc(-c3ccc(OC)c(S(N)(=O)=O)c3)n[nH]2)cc1,-
Cc1cccc(C(C(=O)NCc2cnc(C)cn2)N(C)C)c1 (centres undefined),-
Cc1ccc(CN2CCN(CC(=O)Nc3cc(C)cc(C)c3)S2(=O)=O)cc1,-
Cc1ccc(C)c(OCc2cc(C(=O)NCc3nnc4n3CCC4)no2)c1,+
CCC(NC(=O)c1ccccc1-n1cncn1)c1ccnn1C (centres undefined),-
CCc1ccc(NS(=O)(=O)c2ccc(N)c(S(N)(=O)=O)c2)cc1,+
CCOC(=O)C1CCN(S(=O)(=O)c2cc(N3C(=O)CCS3(=O)=O)ccc2OC)CC1,-
SMILES,FECH block
COC(C)c1ccc(-c2cc(C(=O)O)cc(S(=O)(=O)N3CCOCC3)c2)cc1 (centres undefined),-
CSc1nccc(-c2ccc(Cl)cc2Cl)n1,+
CCn1c(=O)n(Cc2ccc(F)cc2Cl)c(=O)c2cnc(-c3ccc(OC)cc3)nc21,-
COc1cccc(NCc2nc3nc4c(c(=O)n3[nH]2)CCC4)c1,+
COc1ccc(C(=O)Nc2ccccc2Sc2c(C)c(C)nc3nc(-c4ccccc4)nn23)cc1OC,-
O=C1CN(Cc2ccc(F)cc2)S(=O)(=O)c2ccccc2N1Cc1ccc(Cl)cc1,-
CCc1cccc(N2C(=O)N(Cc3cc(F)cc(F)c3)c3ccccc3S2(=O)=O)c1,+
CSc1cccc(NC(=O)CN2CCN(Cc3ccccc3)S2(=O)=O)c1,-
CN(CCNC(=O)C1CCCN1c1nnc(N2CCCC2=O)s1)C1CCCCC1 (centres undefined),-
CN(C)C(C(=O)NCC1(O)CCCCC1)c1cccc(F)c1 (centres undefined),+
Cc1ccc(S(=O)(=O)Nc2nc3n(n2)C(c2ccccc2)C=C(c2ccc(Cl)cc2)N3)cc1 (centres undefined),-
Cc1ccc(NC(=O)CN2CCN(Cc3ccc(F)cc3Cl)S2(=O)=O)c(Cl)c1,-
CCC(=O)Nc1nc2n(n1)C(c1ccc(Cl)cc1)C=C(c1ccccc1)N2 (centres undefined),-
N[C@@H](C(=O)NCC1=CCCCC1)c1ccccc1,-
O=C1C[C@H]2CC[C@@H](CN1)N2C(=O)c1nc(-c2ccccc2)cs1,-
CN1CCC=C(CNC(=O)C2(c3ccc(Cl)cc3)CCCC2)C1,-
Cc1cc(C)c2ncn(CCC(C)O)c(=O)c2c1 (centres undefined),-
CCN(CC)c1ncc(NS(=O)(=O)c2ccc(C)c(C)c2)cc1C(=O)O,-
CCn1c(C2CCN(C(=O)c3cc(C(C)C)[nH]n3)CC2)n[nH]c1=O,-
Cc1ccc(Nc2cc(C)nc(Nc3ccc(NC(=O)c4ccc(C)cc4)cc3)n2)cc1,-
Cc1cc(C)cc(Oc2cc(SCC(=O)Nc3ccc(F)cc3Cl)ncn2)c1,+
O=C(c1ccc2oc(=O)n(Cc3ccccc3)c2c1)N1CCN(Cc2ccccc2)CC1,+
Cc1ccc(-n2c(CN3CCN(S(=O)(=O)c4cc(F)cc(F)c4)CC3)nc3cccnc32)cc1,+
Cc1cc(Cl)ccc1Nc1c(-c2ccc3c(c2)CCCC3)c(=O)c1=O,-
Cc1cccc(C)c1NCc1nc2nc3c(c(=O)n2[nH]1)CCC3,+
SMILES,FECH block
Cc1ccc(OCC(=O)Nc2cccc(OCc3cc(=O)n4cc(Cl)ccc4n3)c2)cc1C,-
Cc1ccc(C(=O)Nc2nc3n(n2)C(c2ccc(Cl)cc2)C=C(c2ccccc2)N3)cc1 (centres undefined),-
Cc1ccc(NC(=O)NCCn2c(-c3ccncc3)nc3cccnc32)c(Cl)c1,-
CCCc1ccc(S(=O)(=O)NCc2nc3cccnc3n2Cc2ccccc2)cc1,+
Cc1cc(Sc2ccccc2NC(=O)c2cccc(Cl)c2)n2nc(-c3ccccc3)nc2n1,-
CCC(Oc1ccccc1)C(=O)Nc1ccc(C)c(OCc2cc(=O)n3cccc(C)c3n2)c1 (centres undefined),-
O=c1cc(CN2CCCCC2)nc2nc(NCc3ccc(F)cc3)[nH]n12,-
Cc1ccc(NC(=O)[C@H]2C[C@H](C(=O)O)CN(Cc3cccc(F)c3C)C2)cn1,-
O=C(c1ccco1)N1CCCN(Cc2cc(C#CCO)cs2)CC1,-
CC(O)CNC(=O)C(=O)NCc1n[nH]c(=O)c2ccccc12 (centres undefined),-
Cc1ccc(S(=O)(=O)Nc2ccc(Sc3c(C)c(C)nc4ncnn34)cc2)c(C)c1,-
O=C(CN1c2ccc(F)cc2-c2ccccc2S1(=O)=O)NC(c1ccccc1)c1ccccc1,-
CC(C)n1cnc2nc(CSc3ccccc3NC(=O)Cc3ccccc3)cc(=O)n21,-
CN(C)c1cccc(C(=O)N2CCc3c(c(C(=O)NCc4ccccc4)nn3C)C2)c1,-
CC(C)n1cnc2nc(CSc3ccccc3NC(=O)c3ccc(Br)cc3)cc(=O)n21,-
CCN(CC)C(=O)c1ccccc1NC(=O)CN1c2ccc(F)cc2-c2ccccc2S1(=O)=O,+
CC/C=C\CCCN1CCN(c2ncc(C)c(N)n2)CC1,-
COc1cccc(Nc2nc(N3CCN(CCO)CC3)nc3c2cnn3-c2ccccc2)c1,-
COc1ccccc1CNC(=O)c1nc[nH]c1C(=O)NCc1ccccc1OC,+
Cc1ccc(OCc2cc(=O)n3oc(C)cc3n2)c(NC(=O)COc2ccc(F)cc2)c1,-
CC(C)(C)CNC(=O)c1nc[nH]c1C(=O)NCC(C)(C)C,-
COc1ccc(Cn2c(CNS(=O)(=O)c3ccc(Cl)cc3)nc3cccnc32)cc1,-
Cc1ccc(N2C(=O)CCS2(=O)=O)cc1S(=O)(=O)Nc1ccc(N2CCCC2)cc1,-
CCc1csc(CCNC(=O)C(c2cccc(C)c2)N(C)C)n1 (centres undefined),-

# Screening results deposited in PubChem BioAssay by Corson Lab, School of Medicine, Indiana University.
